Screening results as filed in PubChem BioAssay.
KB-3-1 tox = KB-3-1 parental cell cytotoxicity | AID 1347075 | Potency, µM (titrated, usually from 46.1 µM), usual class: cytotoxic | 400,000 tested, 1.4% active | KB-3-1 viability, CellTiter-Glo ATP luminescence, 72 h; further: potency means the concentration at half of the fitted maximal effect; on the % scale 0 is the no-effect control and ±100 the full control effect; nearly all actives have a fitted effect of over 60% in size
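Viability of parental KB-3-1 cells, measured by CellTiter-Glo luminescence, followed a 72 h incubation at 37 °C with pinned compounds in phenol-red-free DMEM containing 10% FBS.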
KB-V1 cytotox = kills drug-selected multidrug resistant KB-V1 cells. KB-V1 MDR cells viability, CellTiter-Glo, 72 h. Potency, µM (top dose mostly 46.1 µM), usual class: cytotoxic. 400,000 tested, 3.4% active. AID 1347076; further: potency means the concentration at half of the fitted maximal effect; on the % scale 0 is the no-effect control and ±100 the full control effect; nearly all actives have a fitted effect of over 60% in size
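Cytotoxicity toward P-gp-expressing KB-V1 cells was determined as loss of CellTiter-Glo luminescence after 72 h at 37 degrees C. Compounds were tested in quantitative HTS format across a concentration range, with curves fitted to normalized data.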
KCNH2 3.1 inh = blocks the human KCNH2 3.1 channel isoform; U2OS KCNH2 3.1, thallium flux FluxOr; stronger effect = lower value; activity change, % (tested at about 1.8 µM); 340,000 tested, 0.95% active; AID 720553;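 active means maximum activity change below -70%; inconclusive means maximum activity change from -70% to -50%; inactive means maximum activity change above -50%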;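 further: thallium influx rate constant from kinetic fluorescence after stimulation buffer; on the % scale 0 is the no-effect control and ±100 the full control effect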
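FluxOr-based Tl+ influx in U2OS cells transduced with KCNH2 3.1 virus; rate constants normalized to DMSO controls.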
hERG WT inh = KCNH2 (human, wildtype) channel inhibition; Q12809; U2OS, BacMam KCNH2, thallium flux FluxOr; stronger effect = lower value; activity change, % at 1.84 µM; 340,000 tested, 0.37% active;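 active means maximum activity change below -70%; inconclusive means maximum activity change between -70% and -50%; inactive means maximum activity change above -50%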; further: on the % scale 0 is the no-effect control and ±100 the full control effect
Target sequence (Q12809 whole entry, looked up): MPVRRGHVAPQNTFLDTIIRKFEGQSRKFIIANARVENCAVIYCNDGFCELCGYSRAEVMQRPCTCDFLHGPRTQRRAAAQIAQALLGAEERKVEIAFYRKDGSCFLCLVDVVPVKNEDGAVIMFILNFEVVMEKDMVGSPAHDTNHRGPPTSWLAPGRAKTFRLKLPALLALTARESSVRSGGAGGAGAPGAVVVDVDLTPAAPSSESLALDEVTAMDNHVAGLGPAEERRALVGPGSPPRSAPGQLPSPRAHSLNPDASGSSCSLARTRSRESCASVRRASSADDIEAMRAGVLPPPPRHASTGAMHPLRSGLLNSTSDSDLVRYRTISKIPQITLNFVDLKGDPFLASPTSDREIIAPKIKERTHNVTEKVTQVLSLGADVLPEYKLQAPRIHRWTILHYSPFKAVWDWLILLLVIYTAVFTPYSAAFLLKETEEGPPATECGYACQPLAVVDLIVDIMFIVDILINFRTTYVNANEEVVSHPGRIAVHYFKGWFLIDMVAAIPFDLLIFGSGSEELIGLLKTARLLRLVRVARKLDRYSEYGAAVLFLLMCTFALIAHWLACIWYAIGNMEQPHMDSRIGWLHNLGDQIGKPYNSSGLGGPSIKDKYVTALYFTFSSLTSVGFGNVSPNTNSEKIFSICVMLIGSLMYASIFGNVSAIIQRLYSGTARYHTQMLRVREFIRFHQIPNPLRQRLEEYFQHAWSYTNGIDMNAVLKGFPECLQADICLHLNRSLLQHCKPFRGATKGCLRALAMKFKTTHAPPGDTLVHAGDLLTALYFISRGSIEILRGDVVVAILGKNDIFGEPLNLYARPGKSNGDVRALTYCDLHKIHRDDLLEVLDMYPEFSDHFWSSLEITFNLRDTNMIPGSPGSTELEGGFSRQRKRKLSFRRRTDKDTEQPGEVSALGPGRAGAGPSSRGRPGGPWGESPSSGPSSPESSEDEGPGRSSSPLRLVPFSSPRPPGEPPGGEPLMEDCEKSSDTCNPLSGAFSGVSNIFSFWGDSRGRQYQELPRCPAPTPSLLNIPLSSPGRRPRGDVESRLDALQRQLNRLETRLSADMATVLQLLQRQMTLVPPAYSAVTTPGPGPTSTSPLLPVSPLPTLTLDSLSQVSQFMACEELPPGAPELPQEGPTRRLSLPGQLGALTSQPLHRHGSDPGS
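U2OS cells transduced with wild-type KCNH2 virus are loaded with FluxOr dye for 45 min, and thallium flux is measured in kinetic reads before and after stimulation buffer. Rate constants are normalized to DMSO controls.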
SW480 rerep = inducers of DNA re-replication in SW480 colon cancer cells. SW480 DNA re-replication, Hoechst DNA content imaging, 48 h. Potency, µM (highest dose often 46.1 µM), inactives show at the top dose re-replication activation, actives largely listed as activators. 340,000 tested, 1.8% active; further: potency means the concentration at half of the fitted maximal effect; % of control where 0% means no effect; nearly all actives have a fitted effect of over 55% in size
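Image-based DNA-content assay: after two days of treatment, nuclei were labelled with the DNA dye Hoechst and imaged, and hits were compounds raising the count of nuclei showing high fluorescence intensity.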
MCF10A rerep = DNA re-replication induction in MCF 10a cells | 350,000 tested, 2.9% active | AID 624296 | MCF 10A DNA re-replication, Hoechst nuclear intensity, 48 h | Potency, µM (doses to about 46.1 µM), for inactives: top-dose activity, positive = re-replication, actives largely listed as activators; further: potency means the concentration at half of the fitted maximal effect; % of control where 0% means no effect; nearly all actives have a fitted effect of over 50% in size
The depositor's hits bear a star; i = inactive; ? = inconclusive; · = no result given; [ ] = remark or other dose. This is a sample that favours compounds with a hit; in the whole collection about 7.6% have one here. Unless noted, the call rests on the fitted dose curve; in most records, active means well fitted curve in the direction sought with a large enough effect; inconclusive means small, poorly fitted or top-dose-only effect, or another doubt; inactive means no such curve, though single readings can be large; an effect the other way counts as inactive or inconclusive.

SMILES	KB-3-1 tox	KB-V1 cytotox	KCNH2 3.1 inh	hERG WT inh	SW480 rerep	MCF10A rerep
O=C(Nc1cccc(Cl)c1)NC1CCS(=O)(=O)C1 (stereo not given)	i	i	7	7	-3%	-1%
CC1(c2nnnn2-c2ccc3c(c2)OCCO3)CCC(=O)N1CCc1c[nH]c2ccccc12 (stereo not given)	i	i	·	·	·	·
CN(C)c1ccc(/C=C2\SC(=S)N(Nc3ncc(C(F)(F)F)cc3Cl)C2=O)cc1	i	i	-73*	-133*	?	10%
CN1C[C@@H]2C(c3ccc(C(F)(F)F)cc3)C3(c4cccnc4)CC2(C3)[C@H]1c1ccccc1 (stereo not given in full)	i	i	-85*	-8	-4%	4%
O=C(CCCCCn1c(=S)[nH]c2ccc(N3CCOCC3)cc2c1=O)NCc1cccc(Cl)c1	i	i	20	7	?	16µM*
CCc1ccc2oc(C(=O)Nc3cc(Cl)ccc3OC)cc(=O)c2c1	i	i	·	·	·	·
CCn1ccnc1CN(C)C(=O)c1cc(COc2ccc(OC)c3ccccc23)on1	i	i	4	14	2%	0%
O=C(CN1CCOCC1)Nc1ccc(OCc2ccccc2)cc1	i	i	-18	5	-13%	-1%
CCC(=O)Nc1nonc1-c1nc2ccccc2n1Cc1cccc2ccccc12	0.92µM*	?	-85*	-16	7.3µM*	0.37µM*
COc1cccc(CNC(=O)CSCC(=O)Nc2cc(C)on2)c1	i	i	1	-3	-7%	-3%
COc1ccc2c(C(=O)NCc3ccc4c(c3)OCO4)c(-c3ccc(S(C)(=O)=O)cc3)sc2c1	i	i	-27	9	3.7µM*	118%
COc1ccccc1CNC(=O)CCc1c(C)c2ccc(OC)c(C)c2oc1=O	i	i	·	·	·	·
Cc1ccc(NC(=O)c2cnccn2)cc1S(=O)(=O)N(C)C	i	i	-12	-4	·	-7%
O=C(N/N=C/c1ccncc1)c1cc2c(ccc3ccccc32)o1	i	?	-10	5	-2%	-7%
CC(=O)C1=C(c2ccccc2)OC(N)=C(C#N)C1c1ccccc1C (stereo not given)	i	i	-19	-13	-6%	-1%
CC(C)Cn1c(SCc2nc3ccccc3c(=O)[nH]2)nc2ccccc2c1=O	i	i	-3	13	?	11µM*
O=C(NNc1nc(=O)c2cccnc2s1)c1ccccc1O	?	i	-8	0	0.92µM*	-8%
Cc1ccc(CN(C(=O)c2csnn2)C(C(=O)NC2CCCC2)c2ccc(C)o2)cc1 (stereo not given)	i	i	-15	4	0%	11%
C=C(C)Cn1c(C)cc(C)c(S(=O)(=O)c2cccc(C)c2)c1=O	i	i	5	2	-16%	2%
Cc1cc(N/C=C\c2nnnn2-c2ccc(F)cc2)no1	i	i	6	-121*	25%	14%
CC1(C)Cc2c(sc(/N=C/N3CCCCCC3)c2C#N)C(C)(C)N1	?	i	-3	-3	0%	16µM*
Cc1sc2ncnc(SCC(=O)N(C)C3CCS(=O)(=O)C3)c2c1C (stereo not given)	i	?	-4	-14	-5%	0%
c1cncc(CNc2ncnc3ccc(-c4ccoc4)cc23)c1	i	i	·	·	2%	4%
Nc1nc(Br)c2c(F)cccc2c1-c1ccc(Cl)cc1	i	i	-3	4	21µM*	7.3µM*
CC1(C)N=C(N)N=C(N)N1CCCCc1ccccc1	1.5µM*	i	-1	4	-9%	18%
SMILES	KB-3-1 tox	KB-V1 cytotox	KCNH2 3.1 inh	hERG WT inh	SW480 rerep	MCF10A rerep
S=c1[nH]c(-c2ccccc2)cn1-c1ccccc1	i	i	-11	-10	4%	-5%
Nc1nc(N)c2[nH]cnc2n1	?	?	-92*	-4	?	?
CC1=C(C(=O)N(C)C)CC(CC(=O)NC2CCCCC2)C(=O)N1Cc1ccccc1 (stereo not given)	i	i	0	4	·	·
COC(=O)c1cccc(Nc2nc3ccccc3nc2C)c1	i	i	-6	?	1%	?
Cc1noc(C)c1S(=O)(=O)N(C)C[C@H]1Oc2c(NC(=O)Nc3ccccc3)cccc2C(=O)N([C@H](C)CO)C[C@@H]1C	i	i	10	-124*	4%[9.22 µM]	13%
Cc1nonc1NC(=O)CSc1nnnn1-c1ccccc1	i	i	1	-6	0%	-2%
O=C(CSc1nc2ccccc2[nH]1)N1CCN(c2ccccc2)CC1	i	16µM*	13	-10	-3%	12%
CCC(=O)OCc1cc(=O)n2nc(C3CC3)sc2n1	i	i	·	·	·	·
CCOC(=O)c1c(NC(=O)c2c(C(=O)O)cccc2[N+](=O)[O-])sc(C)c1C	i	i	7	1	-10%	-1%
Cc1nc2cc(-c3ccccc3)nn2c(C)c1CCC(=O)NC(C)c1ccc2c(c1)OCCO2 (stereo not given)	i	i	3	-29	-2%	3%
COc1cc2c(cc1OC)C1(CCCC1)CNC2c1ccc([N+](=O)[O-])cc1 (stereo not given)	i	i	-17	1	23µM*	-33%
Cc1ccc(CS(=O)(=O)c2ncc(Cl)c(C(=O)Nc3ccc(OC(F)F)cc3)n2)cc1	23µM*	18µM*	-7	0	?	7.3µM*
CCn1c(SCC(=O)Nc2ccc3c(c2)OCO3)nnc1-c1cnccn1	i	21µM*	-2	-4	-11%	-1%
Cc1cccc(NC(=O)/C(C#N)=C\c2ccc(C(=O)O)cc2)c1	i	i	23	-6	1%	7%
COc1ccc(S(=O)(=O)N2CCN(CCC(=O)Nc3ccc(F)cc3)CC2)cc1	?	5.2µM*	-4	1	?	8%
Cc1ccsc1C(=O)NN=C1CCCCCC1	i	?	12	-9	5%	-5%
COc1ccc2c(c1)[nH]c(=O)c1sc3ccccc3c12	i	i	3	-2	3%	13µM*
Cc1ccc(C)c(NC(=O)CCC(=O)NNC(=S)Nc2ccccc2)c1	i	i	10	2	-3%	-1%
